# Data from PubChem BioAssay (EPA / NIEHS).
# Where “and” joins values, the source holds several entries; their conditions need not be identical. Equal entries are not always repeated. Records with an inconclusive call do not appear. Some compounds were tested as several samples or in several runs, with calls that do not always agree. Calls of active or inactive are those of the source. How the source made its calls: active means hit-call score of the fitted dose curve at least 0.9, where 1 is the maximum; inconclusive means response in the unintended direction; inactive means score below 0.9.
# Columns and labels:
# [1] = molecular target: Cytochrome P450 3A4 (Homo sapiens) (UniProt P08684); test: NVS_ADME_hCYP3A4: NovaScreen (NVS) CYP450-related Enzyme Activity (ADME) Assay for human CYP3A4 (AID 2283110)
# Procedure, shortened: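 Compounds screened in duplicate at 10 uM, with follow-up concentration-response for actives, against insect-cell-expressed recombinant enzyme. Activity read by fluorescence 0.33 h after dosing; loss of signal versus acetonitrile control indicates inhibition.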
# [2] = molecular target: Cytochrome P450 2C19 (Homo sapiens) (UniProt P33261); test: NVS_ADME_hCYP2C19: NovaScreen (NVS) CYP450-related Enzyme Activity (ADME) Assay for human CYP2C19 (AID 2283113);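 on AC50: potency for inhibition seen as loss of fluorescent signal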
# Procedure, shortened: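 Chemicals first screened in duplicate at 10 uM against recombinant human enzyme produced in insect cells; confirmed actives then run as concentration series. Fluorogenic substrate turnover read by fluorescence after 1 h, normalised to acetonitrile.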
# [3] = molecular target: human CYP2C9, CYP2C9 (gene 1559) (UniProt P11712); test: NVS_ADME_hCYP2C9: NovaScreen (NVS) CYP450-related Enzyme Activity (ADME) Assay for human CYP2C9 (AID 2283108)
# Procedure, shortened: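 Fluorescence readout of CYP2C9 activity (SF9-expressed human enzyme) at 0.75 h. The primary screen used 10 uM in duplicate, with concentration-response follow-up for actives; acetonitrile was the negative control.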
# [4] = molecular target: rat CYP2A2, Cyp2a2 (gene 24895) (UniProt P15149); test: NVS_ADME_rCYP2A2: NovaScreen (NVS) CYP450-related Enzyme Activity (ADME) Assay for rat CYP2A2 (AID 2283116)
# Procedure, shortened: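 Compounds first tested in duplicate at 10 uM, then in singleton concentration series up to 20 uM when over threshold. Activity of the recombinant enzyme read by fluorescence at 0.2 h, normalised to acetonitrile vehicle.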
# rat CYP3A1, gene 25642 = test: NVS_ADME_rCYP3A1: NovaScreen (NVS) CYP450-related Enzyme Activity (ADME) Assay for rat CYP3A1 (AID 2283126)
# Procedure, shortened: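 Compounds went first at 10 uM duplicate, then to series with 20 uM maximum. Fluorescence from substrate turnover by the recombinant enzyme was measured 0.5 h post-dosing, inhibition scored against acetonitrile vehicle.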
# [5] = molecular target: rat CYP3A2, Cyp3a2 (gene 266682) (UniProt P05183); test: NVS_ADME_rCYP3A2: NovaScreen (NVS) CYP450-related Enzyme Activity (ADME) Assay for rat CYP3A2 (AID 2283128)
# Protocol: (§1) NVS_ADME_rCYP3A2 is a biochemical, single-readout assay that uses extracted gene-proteins in a cell-free assay. Measurements were taken 0.5 hour after chemical dosing in a 96-well plate.NVS_ADME_rCYP3A2 is one of one assay component(s) measured or calculated from the NVS_ADME_rCYP3A2 assay. It is designed to make measurements of enzyme activity, a form of enzyme reporter, as detected with fluorescence intensity signals by Fluorescence technology.Data from the assay component NVS_ADME_rCYP3A2 was analyzed into 1 assay endpoint. This assay endpoint, NVS_ADME_rCYP3A2, was analyzed in the positive analysis fitting direction relative to Acetonitrile as the negative control and baseline of activity. Using a type of enzyme reporter, loss-of-signal activity can be used to understand changes in the enzymatic activity as they relate to the gene Cyp3a2. Furthermore, this assay endpoint can be referred to as a primary readout, because this assay has produced multiple assay endpoints where this one serves a enzymatic activity function. To generalize the intended target to other relatable targets, this assay endpoint is annotated to the cyp intended target family, where the subfamily is xenobiotic metabolism. […]
# [6] = molecular target: human Caspase 5 (CASP5), CASP5 (gene 838) (UniProt P51878); test: NVS_ENZ_hCASP5: NovaScreen (NVS) Enzymatic Assay for human Caspase 5 (CASP5) (AID 2283137)
# Procedure, shortened: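 Loss of fluorescent signal versus DMSO scored for E. coli-derived human CASP5 cleaving a fluorescent substrate, 2 h post-dosing; compounds first tested at 25 uM in duplicate, hits rerun in concentration series with 50 uM top concentration.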
# [7] = molecular target: rat CYP2C11, Cyp2c11 (gene 29277) (UniProt P08683); test: NVS_ADME_rCYP2C11: NovaScreen (NVS) CYP450-related Enzyme Activity (ADME) Assay for rat CYP2C11 (AID 2283118)
# Protocol: as §1, with “NVS_ADME_rCYP2C11” for “NVS_ADME_rCYP3A2”, “0.33” for “0.5”, “plate.NVS_ADME_rCYP2C11” for “plate.NVS_ADME_rCYP3A2”, “NVS_ADME_rCYP2C11,” for “NVS_ADME_rCYP3A2,”, “Cyp2c11.” for “Cyp3a2.”
# rat CYP2C6, gene 293989 = test: NVS_ADME_rCYP2C6: NovaScreen (NVS) CYP450-related Enzyme Activity (ADME) Assay for rat CYP2C6 (AID 2283120)
# Procedure, shortened: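 Compounds first tested in duplicate at 10 uM, hits (e.g. 30% inhibition) re-run in singleton dose series to a 20 uM top concentration. Enzyme activity of recombinant rat CYP2C6 measured via fluorescent substrate turnover after 1 h; acetonitrile baseline.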
# Chain of Cytochrome P450 3A4 (Homo sapiens) (P08684 whole entry, looked up): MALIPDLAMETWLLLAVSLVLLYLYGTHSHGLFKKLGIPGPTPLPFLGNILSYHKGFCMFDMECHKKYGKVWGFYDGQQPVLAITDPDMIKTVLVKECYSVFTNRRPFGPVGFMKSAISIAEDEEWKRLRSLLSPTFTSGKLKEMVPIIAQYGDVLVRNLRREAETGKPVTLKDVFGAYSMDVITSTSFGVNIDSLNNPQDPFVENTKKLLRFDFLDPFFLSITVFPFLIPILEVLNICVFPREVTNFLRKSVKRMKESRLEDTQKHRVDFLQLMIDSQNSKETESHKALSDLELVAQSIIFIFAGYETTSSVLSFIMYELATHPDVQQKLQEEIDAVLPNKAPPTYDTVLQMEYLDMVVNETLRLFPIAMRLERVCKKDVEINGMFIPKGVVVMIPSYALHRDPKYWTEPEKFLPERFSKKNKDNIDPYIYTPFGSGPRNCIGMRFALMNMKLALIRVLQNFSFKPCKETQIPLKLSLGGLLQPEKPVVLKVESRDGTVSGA
# Chain of rat CYP2A2, Cyp2a2 (gene 24895) (P15149 whole entry, looked up): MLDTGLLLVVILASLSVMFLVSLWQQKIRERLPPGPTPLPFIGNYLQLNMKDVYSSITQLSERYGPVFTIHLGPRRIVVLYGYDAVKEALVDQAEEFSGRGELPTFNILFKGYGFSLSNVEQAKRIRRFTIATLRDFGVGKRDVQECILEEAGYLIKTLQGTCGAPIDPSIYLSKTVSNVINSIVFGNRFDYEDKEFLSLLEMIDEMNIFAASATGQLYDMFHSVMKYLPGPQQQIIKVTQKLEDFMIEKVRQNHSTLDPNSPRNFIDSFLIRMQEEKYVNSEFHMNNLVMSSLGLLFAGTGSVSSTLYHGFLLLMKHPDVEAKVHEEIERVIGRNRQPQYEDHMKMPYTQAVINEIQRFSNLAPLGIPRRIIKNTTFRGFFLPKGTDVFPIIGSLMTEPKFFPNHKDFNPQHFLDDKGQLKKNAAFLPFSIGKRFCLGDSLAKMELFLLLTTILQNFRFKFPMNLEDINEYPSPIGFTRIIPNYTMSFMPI
# Chain of rat CYP2C11, Cyp2c11 (gene 29277) (P08683 whole entry, looked up): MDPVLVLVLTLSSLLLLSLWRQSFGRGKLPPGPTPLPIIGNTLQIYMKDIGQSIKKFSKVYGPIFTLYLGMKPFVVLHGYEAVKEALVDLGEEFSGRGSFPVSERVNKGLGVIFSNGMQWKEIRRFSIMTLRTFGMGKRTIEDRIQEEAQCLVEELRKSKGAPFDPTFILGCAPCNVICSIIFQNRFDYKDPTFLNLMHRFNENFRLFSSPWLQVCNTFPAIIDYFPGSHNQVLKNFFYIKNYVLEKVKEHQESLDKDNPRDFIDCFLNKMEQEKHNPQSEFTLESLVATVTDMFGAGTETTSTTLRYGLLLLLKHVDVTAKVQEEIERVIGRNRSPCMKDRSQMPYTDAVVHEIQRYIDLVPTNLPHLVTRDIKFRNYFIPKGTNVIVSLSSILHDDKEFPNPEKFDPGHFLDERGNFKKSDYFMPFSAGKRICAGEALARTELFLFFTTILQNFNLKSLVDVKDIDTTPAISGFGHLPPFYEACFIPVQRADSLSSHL
# Chain of human Caspase 5 (CASP5), CASP5 (gene 838) (P51878 whole entry, looked up): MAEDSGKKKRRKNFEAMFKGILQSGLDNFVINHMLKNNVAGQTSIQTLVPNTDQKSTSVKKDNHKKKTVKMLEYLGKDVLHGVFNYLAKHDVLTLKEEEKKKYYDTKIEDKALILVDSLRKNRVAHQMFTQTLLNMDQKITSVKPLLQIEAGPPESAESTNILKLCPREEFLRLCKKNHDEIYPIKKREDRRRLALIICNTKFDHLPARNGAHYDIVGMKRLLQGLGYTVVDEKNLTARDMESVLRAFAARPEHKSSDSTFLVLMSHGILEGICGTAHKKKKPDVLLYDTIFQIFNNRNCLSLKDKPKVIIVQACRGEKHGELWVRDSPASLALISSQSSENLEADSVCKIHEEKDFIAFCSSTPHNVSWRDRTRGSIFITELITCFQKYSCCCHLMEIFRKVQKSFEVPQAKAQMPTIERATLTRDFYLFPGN
# Chain of human CYP2C9, CYP2C9 (gene 1559) (P11712 whole entry, looked up): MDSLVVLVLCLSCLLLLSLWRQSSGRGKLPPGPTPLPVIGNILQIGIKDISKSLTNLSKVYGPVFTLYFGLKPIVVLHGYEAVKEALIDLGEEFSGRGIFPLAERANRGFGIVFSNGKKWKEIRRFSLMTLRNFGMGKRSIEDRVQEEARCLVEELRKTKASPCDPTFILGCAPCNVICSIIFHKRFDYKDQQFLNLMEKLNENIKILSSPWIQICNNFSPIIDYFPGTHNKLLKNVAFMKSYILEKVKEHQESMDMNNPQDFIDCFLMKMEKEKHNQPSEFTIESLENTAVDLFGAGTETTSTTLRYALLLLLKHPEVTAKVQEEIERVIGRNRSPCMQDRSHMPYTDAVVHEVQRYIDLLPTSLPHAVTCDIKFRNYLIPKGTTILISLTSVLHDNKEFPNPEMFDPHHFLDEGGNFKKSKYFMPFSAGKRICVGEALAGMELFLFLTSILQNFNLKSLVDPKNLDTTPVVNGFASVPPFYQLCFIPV
# Chain of rat CYP3A2, Cyp3a2 (gene 266682) (P05183 whole entry, looked up): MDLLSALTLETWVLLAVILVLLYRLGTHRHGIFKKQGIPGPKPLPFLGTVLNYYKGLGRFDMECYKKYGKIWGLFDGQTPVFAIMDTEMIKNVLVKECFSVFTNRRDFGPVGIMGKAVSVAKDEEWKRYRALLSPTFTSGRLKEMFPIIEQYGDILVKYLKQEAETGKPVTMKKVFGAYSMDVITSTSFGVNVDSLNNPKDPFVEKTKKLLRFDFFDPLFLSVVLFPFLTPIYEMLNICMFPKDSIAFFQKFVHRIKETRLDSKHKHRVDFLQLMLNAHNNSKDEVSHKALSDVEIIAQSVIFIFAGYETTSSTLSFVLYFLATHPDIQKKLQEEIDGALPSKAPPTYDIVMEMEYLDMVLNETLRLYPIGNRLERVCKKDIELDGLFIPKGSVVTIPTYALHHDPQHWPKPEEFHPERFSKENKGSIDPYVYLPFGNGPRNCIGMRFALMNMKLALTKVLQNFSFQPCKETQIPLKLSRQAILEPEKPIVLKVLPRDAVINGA
smiles,measurement,setting,value
CN(C)C(=O)NC1(c2ccccc2)CCN(CC[C@@]2(c3ccc(F)c(F)c3)CN(C(=O)c3ccccc3)CCO2)CC1,AC50,[1],5.63 µM (active)
same,outcome,[2],inactive
Cc1ccc(-c2cc(C(F)(F)F)nn2-c2ccc(S(N)(=O)=O)cc2)cc1,AC50,[3],6 µM (active)
CCCCc1nc2cccnc2n1Cc1ccc(-c2ccccc2-c2nnn[nH]2)cc1,AC50,[3],2.96 µM (active)
CC(=O)OCC(COC(C)=O)OC(C)=O,outcome,[1],inactive
CC(COCC(C)OC(=O)c1ccccc1)OC(=O)c1ccccc1 (stereo not drawn),AC50,[2],2.27 µM (active)
CC(C)(O)c1ccc(CNC(=O)c2cccnc2Oc2ccc(F)cc2)cc1,AC50,[2],4.26 µM (active)
Cc1cc(Cc2ccc(N)c(C)c2)ccc1N,AC50,[2],7.05 µM (active)
CC(=O)O[C@]1(C(C)=O)CC[C@H]2[C@@H]3C=C(Cl)C4=CC(=O)[C@@H]5C[C@@H]5[C@]4(C)[C@H]3CC[C@@]21C,AC50,[4],832 nM (active) and 2.03 µM (active) and 1.28 µM (active)
same,AC50,"rat CYP3A1, gene 25642",1.2 µM (active)
same,AC50,[5],1.42 µM (active)
O=C(NS(=O)(=O)/C=C/c1cccs1)c1ccc(F)cc1Br,AC50,[3],4.11 µM (active)
Cn1cnc2c1c(=O)[nH]c(=O)n2C,outcome,[6],inactive
CCN(CC)CCOc1ccc(C(=C(Cl)c2ccccc2)c2ccccc2)cc1,AC50,[3],6.93 µM (active)
same,AC50,[2],2.68 µM (active) [middle of 4 runs]
same,AC50,[4],3.22 µM (active) and 5.8 µM (active)
same,outcome,[4],inactive
same,AC50,[7],6.05 µM (active) and 5 µM (active) and 325 nM (active)
same,AC50,"rat CYP2C6, gene 293989",4.06 µM (active) and 3.54 µM (active) and 4.76 µM (active)
same,AC50,"rat CYP3A1, gene 25642",6.26 µM (active)
CCCCCCCCCCCCCCOS(=O)(=O)O,AC50,[6],2.27 µM (active)
Cc1cc(SC2=C(O)C[C@@](CCc3ccc(N)cc3)(C(C)C)OC2=O)c(C(C)(C)C)cc1CO,AC50,[2],7.64 µM (active)
CCc1cc(C2=C(C(=O)O)N(c3ccccc3C(F)(F)F)S(=O)(=O)c3ccccc32)cc2c1OCO2,outcome,[3],inactive
same,AC50,[1],4.98 µM (active)
same,AC50,[2],15.8 µM (active)
same,outcome,[6],inactive
O=Cc1ccccc1C=O,outcome,[6],inactive
CC(C)c1cccc(C(C)C)c1,AC50,[2],10 µM (active)
